Molecules are shown by their SMILES. The whole screen tested about 23,000 compounds, of which about 30 (0.1%) showed an effect of 50% or more. The sample as a whole holds a higher share of strong results than the screen did. Entries with a potency or affinity are not part of this list.

The test system of the assay is Pseudomonas aeruginosa. To be noted: Concentration 32 ug.mL-1;; ASSAY_TEST Inhibition of Bacterial Growth; detection method Absorption (OD600); MEDIA CAMHB; plate type 384well; NBS; CORNING #3640; time 18 hr.
For orientation: Inhibition means the relative decrease from the control value, in per cent. Turning to `COc1ccc(-c2cc3c4nn(CC(=O)Nc5ccc(F)cc5)c(=O)n4ccn3n2)cc1`, the Inhibition is listed as -1.39%.
For `O=C(CSc1nnc2c(=O)n(Cc3ccc(F)cc3)ccn12)NC1CCCC1`, the Inhibition came to 8.47%.
Turning to `Cc1ccc(Oc2nccn3c(=O)n(CC(=O)Nc4ccc(Cl)cc4F)nc23)cc1`, the Inhibition is reported as 0.79%.
`Cc1cccc(N(Cc2ccc(F)cc2)S(=O)(=O)c2cccn3c(C)nnc23)c1`: the Inhibition worked out at 11.57%.
On to `COc1cccc(CSc2nnc3c(=O)n(-c4ccc(Br)cc4)ccn23)c1`, for which the Inhibition is 16.71%.
As to `Cc1ccccc1Oc1nccn2c(=O)n(CC(=O)Nc3ccc(Cl)c(Cl)c3)nc12`, the Inhibition was 3.97%.
In the case of `O=C(Cn1nc2c(Sc3ccccc3)nccn2c1=O)Nc1ccc(Br)cc1F`, the Inhibition is 11.79%.
For `COc1ccc(CNC(=O)CCc2nnc3c4cc(-c5ccc(Cl)cc5)nn4ccn23)cc1OC` the value was 9.37%; for `O=C(Cn1nc2c(Sc3ccccc3)nccn2c1=O)Nc1ccc2c(c1)OCCO2`, 17.83%.
